An excerpt weighted towards active compounds, which were near 1.3% of everything screened.
AGP1 TOR yeast: yeast TOR pathway AGP1-GFP modulation; S. cerevisiae AGP1-GFP multiplex flow cytometry, 3 h; GFP as percent of DMSO wells; GFP response vs DMSO, % at 10 µM; 0.02% of 320,000 active; AID 2066;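 active = GFP response relative to DMSO above a set limit, near screen average plus 3 SD, cut at about 150% in these data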;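 note: median GFP channel fluorescence of the gated AGP1 strain per well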
MEP2-GFP yeast: modulators of TOR pathway MEP2-GFP in S. cerevisiae. S. cerevisiae MEP2-GFP strain, flow cytometry GFP, 3 h; 100% = DMSO control level. GFP response vs DMSO, % at 10 µM. 0.51% of 330,000 active;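 active = GFP response versus DMSO above a set limit, roughly screen mean plus 3 SD, cut at about 180% in these data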;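 note: median GFP fluorescence of the barcode-gated MEP2-GFP cells per well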
CIT2-GFP yeast: alters CIT2-GFP fluorescence in TOR pathway yeast screen. S. cerevisiae CIT2-GFP strain, flow cytometry, 3 h; 100 means same as DMSO wells. GFP response vs DMSO, % at 10 µM. 0.065% of 320,000 active;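 active = GFP response relative to DMSO above a set limit, near the screen mean plus 3 SD, cut at about 150% in these data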;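 note: ratio of well median GFP fluorescence to mean of DMSO wells on the plate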
LAP4-GFP MLPCN: modulators of TOR pathway LAP4-GFP in S. cerevisiae | S. cerevisiae LAP4-GFP multiplex, flow cytometry GFP, 3 h; median GFP as percent of DMSO wells | GFP response vs DMSO, % at 10 µM | 0.34% of 320,000 active | AID 2023;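 active = GFP response vs DMSO above a set limit, about the screen mean plus 3 SD, cut at about 150% in these data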
RPL19A TOR yeast: alters RPL19A-GFP fluorescence in TOR pathway yeast screen; S. cerevisiae RPL19A-GFP strain, flow cytometry, 3 h; active compounds read low; percent response vs DMSO, % at 10 µM; 0.3% of 330,000 active; AID 2025;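 active = percent response vs DMSO below 50%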;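 note: median channel GFP fluorescence of the barcoded RPL19A-GFP strain; ratio of sample median GFP to plate DMSO average so 100% = DMSO; lower means less RPL19A-GFP as with rapamycin TOR inhibition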
Efflux pump mplx: blocks antifungal efflux pumps in multiplex yeast assay; 0.44% of 330,000 active; inhibition, % at 10 µM; S. cerevisiae Candida pump triplex, Nile Red efflux;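 active = plate passing quality check with inhibition over a set limit, or well fluorescence over plate mean plus 4 SD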;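 note: Nile Red retained in pooled yeast measured as flow cytometry median fluorescence; 0% = buffer negative control and 100% = Enniatin B positive control; higher means more Nile Red kept so more efflux inhibition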
LAP4-GFP pick2: reconfirmed LAP4-GFP TOR pathway modulator in yeast | shares compounds with LAP4-GFP MLPCN | S. cerevisiae LAP4-GFP strain, flow cytometry GFP, 3 h | GFP response vs DMSO, % at 10 µM | 20% of 590 active;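 active = GFP signal as percent of the solvent control above about 150%, meaning raised reporter expression, limit read from the data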;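 note: ratio of well median GFP fluorescence to plate DMSO mean so 100% = DMSO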
MEP2 cherry2: reconfirmed MEP2-GFP TOR pathway modulator in yeast; shares compounds with LAP4-GFP MLPCN; 10% of 590 active; GFP response vs DMSO, % at 10 µM; AID 2622; S. cerevisiae MEP2-GFP strain, flow cytometry GFP, 3 h;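 active = GFP signal above 150% of the solvent control wells, that is a rise of more than half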;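 note: median channel GFP fluorescence of all gated yeast cells per well; ratio of median GFP to plate DMSO average so 100% = DMSO level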
RPL19A GFP CP2: reconfirmed modulator of RPL19A-GFP TOR reporter in yeast | S. cerevisiae RPL19A-GFP strain, flow cytometry GFP, 3 h; active compounds read low; 100% means same as DMSO wells | AID 2623 | shares compounds with LAP4-GFP MLPCN | GFP response vs DMSO, % at 10 µM | 3% of 590 active;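 active = under 65% GFP response relative to DMSO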;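 note: median GFP channel fluorescence per well over the all cells gate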
CIT2 GFP CP2: reconfirmed modulator of CIT2-GFP TOR reporter in yeast; 8% of 590 active; shares compounds with LAP4-GFP MLPCN; S. cerevisiae CIT2-GFP strain, flow cytometry GFP, 3 h; DMSO control wells read 100%; AID 2624; GFP response vs DMSO, % at 10 µM;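 active = GFP response vs DMSO above about 150%, limit read from the data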;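 note: median green fluorescence per well over all gated yeast cells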
AGP1 GFP CP2: yeast AGP1-GFP TOR reporter modulation, second cherry pick. 590 tested, under 10 active. percent response vs DMSO, % at 10 µM. shares compounds with LAP4-GFP MLPCN. S. cerevisiae AGP1-GFP strain, flow cytometry GFP, 3 h. AID 2643;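 active = over 150 percent of DMSO response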;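 note: median GFP channel fluorescence over all cells without mother daughter split; sample median GFP divided by mean DMSO control so 100% equals DMSO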
s288c autofluor: counter-screen for compound autofluorescence in yeast s288c cells. shares compounds with LAP4-GFP MLPCN. S. cerevisiae s288c, 520 nm autofluorescence, flow cytometry, 3 h; active compounds read high; zero means same as solvent-only cells. fluorescence change (kMESF span) at 33 µM. 610 tested, under 10 active. AID 2757;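 active = fluorescence span over the dose series, or activity score, above about 33, limit read from the data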
s288c autofl DR: counter-screen for autofluorescence of TOR hits in yeast s288c; shares compounds with LAP4-GFP MLPCN; S. cerevisiae s288c parental, compound autofluorescence, flow cytometry, 3 h; fluorescence change (span) at 33 µM; 110 tested, under 10 active;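 active = fluorescence change span, or the activity score built from it, above 25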
TORC1 bypass gr: stops wildtype yeast growth while TORC1 bypass cells still grow | shares compounds with LAP4-GFP MLPCN | S. cerevisiae BY4741 spot growth rating, 48-72 h; active compounds read low | growth rating (0-3) at 30 µM | 120 tested, under 10 active | AID 504456;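 active = growth rating at most 1 for wild type yeast while the TORC1 bypass strain still grows fully, rated 3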
An asterisk follows results filed as active; u = inconclusive; x = no result shown; + = active, no number.

SMILES | AGP1 TOR yeast | MEP2-GFP yeast | CIT2-GFP yeast | LAP4-GFP MLPCN | RPL19A TOR yeast | Efflux pump mplx | LAP4-GFP pick2 | MEP2 cherry2 | RPL19A GFP CP2 | CIT2 GFP CP2 | AGP1 GFP CP2 | others
C/C(=N\NS(=O)(=O)c1ccc([N+](=O)[O-])cc1)c1ccc(NC(=O)c2ccco2)cc1 | 75 | 154 | 83 | 90 | 52 | 0 | 103 | 98 | 101 | 99 | 99
O=C1Nc2ccccc2/C1=C\C(=O)c1ccccc1 | 85 | 91 | 80 | 226* | 80 | 0 | x | x | x | x | x | s288c autofluor=0.4
S=c1[nH]nc(-c2ccccc2)n1/N=C/C=C/c1ccco1 | 88 | 99 | 96 | 96 | 96 | 0 | x | x | x | x | x
COc1ccc(-c2cc3cc(C(=O)O)ccn3c2C(=O)c2ccccc2)cc1 | 106 | 110 | 110 | 150* | 101 | 0 | x | x | x | x | x | s288c autofluor=0
CN(C)/C=C1\C(=O)ON=C1c1ccccc1 | 97 | 102 | 98 | 91 | 98 | 0 | x | x | x | x | x
COc1ccc(/C=C2/C(=O)ON=C2c2ccccc2)cc1OC | 80 | 87 | 83 | 171* | 89 | 0 | x | x | x | x | x | s288c autofluor=0.5
Cc1[nH]c(-c2ccccn2)nc(=S)c1Cl | 85 | 93 | 86 | 267* | 94 | 0 | x | x | x | x | x | s288c autofluor=0.4
COc1ccc(NC2=C(Cl)C(=O)N(CCc3ccccc3)C2=O)cc1 | 102 | 105 | 104 | 95 | 102 | 0 | x | x | x | x | x | s288c autofluor=0
O=C(COC(=O)CNS(=O)(=O)c1ccccc1)Nc1ncc(Cl)cc1Cl | 102 | 93 | 93 | 97 | 97 | 0 | x | x | x | x | x
CC(C)(C)C(=O)NC(=S)NNC(=O)c1ccc(-c2ccccc2)cc1 | 88 | 126 | 94 | 246* | 89 | 0 | x | x | x | x | x | s288c autofluor=1.4;s288c autofl DR=0.73;TORC1 bypass gr=3
N=c1c(C(=O)NCc2ccco2)cc2c(=O)n3ccccc3nc2n1Cc1ccccc1 | 23 | 131 | u | 97 | 67 | 0 | x | x | x | x | x
CCCc1cc(=O)oc2cc(C)cc(OCC(=O)NC3CC3)c12 | 16 | 142 | 106 | 90 | 51 | 1 | 98 | 100 | 99 | 104 | 98 | s288c autofluor=0.1
COc1ccc(-c2cc(=O)c3c(OC)c(OC)c(OC)c(OC)c3o2)cc1OC | 91 | 93 | 84 | 234* | 75 | 0 | 101 | 101 | 100 | 102 | 97
CCCCOc1ccc(C(=O)NNC(=S)NC(=O)CC)cc1 | 95 | 117 | 77 | 299* | 89 | 0 | 331* | 155* | 105 | 167* | 108 | s288c autofluor=1.4
Cc1ccc(OCCCCCCN2CCNCC2)cc1 | 104 | 96 | 96 | 113 | 96 | 0 | x | x | x | x | x
COc1ccc(NC(=O)Cn2nnc(-c3ccccc3NC(=O)c3ccco3)n2)cc1 | 103 | 99 | 103 | 92 | 95 | 0 | x | x | x | x | x
CCCN(CC(=O)Nc1ccccc1C)C(=O)c1ccc(N2CCCCC2)c([N+](=O)[O-])c1 | 107 | 101 | 99 | 109 | 98 | 0 | x | x | x | x | x
Cc1ccc(NC(=O)CN(C)CC(=O)N(CC(C)C)c2c(N)n(CC(C)C)c(=O)[nH]c2=O)c(C)c1 | 101 | 102 | 98 | 99 | 102 | 0 | x | x | x | x | x
CCC(C)NC(=O)C1CCC(CNS(=O)(=O)c2ccccc2)CC1 (stereo not given) | 93 | 97 | 97 | 83 | 102 | 0 | x | x | x | x | x
O=c1oc(/C=C/c2ccc([N+](=O)[O-])s2)nc2ccccc12 | 103 | 185* | 161* | 154* | 116 | 0 | x | x | x | x | x | s288c autofluor=13
Cc1cc(C)c(C(=O)N2CCCC(Nc3ccc(F)cc3)C2)o1 (stereo not given) | 59 | 85 | 74 | 201* | 67 | 0 | 95 | 96 | 102 | 107 | 98
Cc1ccc(C(=O)N2CCC3(CC2)Oc2ccc(F)cc2C(=O)C32CC(c3ccccc3)=NO2)s1 (stereo not given) | 83 | 85 | 68 | 106 | 98 | 3 | x | x | x | x | x
COc1ccc(N2C(=O)C(Cl)=C(NCc3ccccc3)C2=O)cc1 | 103 | 98 | 80 | 116 | 99 | 0 | x | x | x | x | x | s288c autofluor=-0.1
COC(CNC(=O)c1ccc2c3c(onc13)-c1ccccc1C2=O)OC | 66 | 91 | 90 | 230* | 72 | 0 | x | x | x | x | x | s288c autofluor=5.3
Cn1nnnc1SCCNC(=O)C1CCC(=O)N(Cc2ccc(Cl)cc2)C1 (stereo not given) | 99 | 110 | 102 | 99 | 102 | 1 | x | x | x | x | x
O=c1cc(-c2ccccc2)cc(-c2ccccc2)n1O | 89 | 97 | 69 | 194* | 99 | 0 | 137 | 189* | 70 | 125 | 63 | s288c autofluor=1.2
COc1ccc(-c2cc(C(F)F)n3ncc(C(=O)N4CCCCC4)c3n2)cc1 | x | 103 | 102 | 106 | 93 | 0 | x | x | x | x | x
O=C(C#Cc1ccccc1)c1ccco1 | 101 | 128 | 77 | 153* | 88 | 0 | 156* | 165* | 85 | 128 | 118 | s288c autofluor=0.61
Cc1onc(-c2c(Cl)cccc2Cl)c1C(=O)ONC(=O)c1cc(C(F)(F)F)cc(C(F)(F)F)c1 | 93 | 95 | 88 | 104 | 96 | 0 | x | x | x | x | x

Screens (PubChem)
